Data from PubChem BioAssay AID1159580 (chemical genetic matrix, 2015).
Where “and” joins values, the source holds several entries; their conditions need not be identical. Equal entries are not always repeated. The campaign covered roughly 5,500 compounds. About 2,000 (36%) were called active. About 18% were inconclusive and are not listed. Rule as the data show it: active = normalized growth mostly below about 0.91 (no sharp cut-off); inconclusive = no clear call, values can overlap the other calls; inactive = mostly above about 0.92. The list shows a part of the results.

Test: chemical genetic growth profiling, strain panel (AID 1159580);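 also: tested at 20 µM; growth read once vehicle control cultures reached saturation at 30 °C; 1 = growth at the plate median or of vehicle wells; lower values mean less growth of the strain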
Details: growth OD

Measured: normalized growth

CC(C)(C)NCC(O)c1ccccc1Cl (stereo unspecified)
inactive: S. cerevisiae deletion strains, locus YJR075W, strain HOC1, stronger effect = lower value 1.01 and 1.04 | S. cerevisiae deletion strains, locus YKL009W, strain mrt4, stronger effect = lower value 0.96 | S. cerevisiae deletion strains, locus YKL068W, stronger effect = lower value 0.991 | S. cerevisiae deletion strains, locus YKL085W, strain MDH1 (second series), stronger effect = lower value 0.983 | S. cerevisiae deletion strains, locus YKL085W, strain MDH1, stronger effect = lower value 0.983 | S. cerevisiae deletion strains, locus YKL160W, strain elf1, stronger effect = lower value 1.02 | S. cerevisiae deletion strains, locus YKL190W, strain CNB1, stronger effect = lower value 0.995 | S. cerevisiae deletion strains, locus YKR001C, strain vps1, stronger effect = lower value 0.976 | S. cerevisiae deletion strains, locus YKR026C, strain gcn3, stronger effect = lower value 0.994 | S. cerevisiae deletion strains, locus YKR091W, strain srl3, stronger effect = lower value 0.997 | S. cerevisiae deletion strains, locus YLL001W, strain dnm1, stronger effect = lower value 1 | S. cerevisiae deletion strains, locus YLL026W, stronger effect = lower value 0.983 | S. cerevisiae deletion strains, locus YLL041C, strain sdh2, stronger effect = lower value 0.997 | S. cerevisiae deletion strains, locus YLR027C, strain aat2, stronger effect = lower value 0.992 | S. cerevisiae deletion strains, locus YLR039C, strain RIC1, stronger effect = lower value 0.923 | S. cerevisiae deletion strains, locus YLR058C, strain SHM2, stronger effect = lower value 0.975 | S. cerevisiae deletion strains, locus YLR102C, strain apc9, stronger effect = lower value 0.986 | S. cerevisiae deletion strains, locus YLR113W, strain HOG1, stronger effect = lower value 1.01 | S. cerevisiae deletion strains, locus YLR221C, strain rsa3, stronger effect = lower value 1.01 | S. cerevisiae deletion strains, locus YLR258W, strain gsy2, stronger effect = lower value 0.974 | S. cerevisiae deletion strains, locus YLR262C, strain YPT6 (second series), stronger effect = lower value 0.997 | S. cerevisiae deletion strains, locus YLR262C, strain YPT6, stronger effect = lower value 0.887 | S. cerevisiae deletion strains, locus YLR268W, strain sec22, stronger effect = lower value 1.09 | S. cerevisiae deletion strains, locus YLR320W, strain mms22, stronger effect = lower value 0.981 | S. cerevisiae deletion strains, locus YLR330W, strain CHS5, stronger effect = lower value 0.992 | S. cerevisiae deletion strains, locus YLR342W, strain FKS1 (second series), stronger effect = lower value 0.967 | S. cerevisiae deletion strains, locus YLR342W, strain FKS1, stronger effect = lower value 0.999 | S. cerevisiae deletion strains, locus YLR357W, strain rsc2, stronger effect = lower value 0.982 | S. cerevisiae deletion strains, locus YLR370C, strain arc18, stronger effect = lower value 0.997 | S. cerevisiae deletion strains, locus YLR371W, strain rom2, stronger effect = lower value 0.982 | S. cerevisiae deletion strains, locus YLR384C, strain iki3, stronger effect = lower value 0.989 | S. cerevisiae deletion strains, locus YLR418C, strain cdc73, stronger effect = lower value 0.993 | S. cerevisiae deletion strains, locus YML016C, strain PPZ1, stronger effect = lower value 0.99 | S. cerevisiae deletion strains, locus YML032C, strain rad52, stronger effect = lower value 1.02 | S. cerevisiae deletion strains, locus YML120C, strain ndi1, stronger effect = lower value 1.01 | S. cerevisiae deletion strains, locus YML124C, strain tub3, stronger effect = lower value 0.984 | S. cerevisiae deletion strains, locus YMR058W, strain fet3, stronger effect = lower value 0.997 | S. cerevisiae deletion strains, locus YMR078C, strain ctf18, stronger effect = lower value 0.982 | S. cerevisiae deletion strains, locus YMR125W, strain sto1, stronger effect = lower value 0.962 | S. cerevisiae deletion strains, locus YMR129W, stronger effect = lower value 0.967 | S. cerevisiae deletion strains, locus YMR205C, strain PFK2, stronger effect = lower value 0.951 | S. cerevisiae deletion strains, locus YMR223W, strain ubp8, stronger effect = lower value 0.96 | S. cerevisiae deletion strains, locus YMR231W, strain pep5, stronger effect = lower value 0.998 | S. cerevisiae deletion strains, locus YMR263W, strain SAP30, stronger effect = lower value 0.993 and 0.995 | S. cerevisiae deletion strains, locus YMR307W, strain GAS1, stronger effect = lower value 0.994 and 0.992 | S. cerevisiae deletion strains, locus YNL067W, strain RPL9B, stronger effect = lower value 1.02 | S. cerevisiae deletion strains, locus YNL071W, strain lat1, stronger effect = lower value 1 | S. cerevisiae deletion strains, locus YNL128W, strain TEP1, stronger effect = lower value 0.962 | S. cerevisiae deletion strains, locus YNL153C, strain GIM3, stronger effect = lower value 1.01 | S. cerevisiae deletion strains, locus YNL175C, strain NOP13, stronger effect = lower value 1.02 | S. cerevisiae deletion strains, locus YNL183C, strain NPR1, stronger effect = lower value 0.939 | S. cerevisiae deletion strains, locus YNL197C, strain WHI3, stronger effect = lower value 0.981 | S. cerevisiae deletion strains, locus YNL209W, strain ssb2, stronger effect = lower value 1 | S. cerevisiae deletion strains, locus YNL224C, strain SQS1, stronger effect = lower value 1.01 | S. cerevisiae deletion strains, locus YNL233W, strain BNI4, stronger effect = lower value 1.02 | S. cerevisiae deletion strains, locus YNL248C, strain rpa49, stronger effect = lower value 1.02 | S. cerevisiae deletion strains, locus YNL250W, strain rad50, stronger effect = lower value 0.976 | S. cerevisiae deletion strains, locus YNL271C, strain bni1, stronger effect = lower value 0.987 | S. cerevisiae deletion strains, locus YNL298W, strain CLA4, stronger effect = lower value 0.975 | S. cerevisiae deletion strains, locus YNL307C, strain MCK1, stronger effect = lower value 0.992 | S. cerevisiae deletion strains, locus YNL322C, strain KRE1 (second series), stronger effect = lower value 0.989 | S. cerevisiae deletion strains, locus YNL322C, strain KRE1, stronger effect = lower value 0.996 and 1 | S. cerevisiae deletion strains, locus YNR049C, strain mso1, stronger effect = lower value 0.994 | S. cerevisiae deletion strains, locus YNR052C, strain pop2, stronger effect = lower value 0.985 | S. cerevisiae deletion strains, locus YOL006C, strain TOP1, stronger effect = lower value 1.03 | S. cerevisiae deletion strains, locus YOL012C, strain htz1 0.982 | S. cerevisiae deletion strains, locus YOL147C, strain pex11, stronger effect = lower value 0.992 | S. cerevisiae deletion strains, locus YOR001W, strain rrp6, stronger effect = lower value 0.996 | S. cerevisiae deletion strains, locus YOR061W, strain CKA2, stronger effect = lower value 0.969 | S. cerevisiae deletion strains, locus YOR069W, strain VPS5, stronger effect = lower value 0.991 | S. cerevisiae deletion strains, locus YOR070C, strain gyp1, stronger effect = lower value 0.992 | S. cerevisiae deletion strains, locus YOR080W, strain dia2, stronger effect = lower value 0.974 | S. cerevisiae deletion strains, locus YOR083W, strain WHI5 (second series), stronger effect = lower value 1.02 | S. cerevisiae deletion strains, locus YOR083W, strain WHI5, stronger effect = lower value 1.01 | S. cerevisiae deletion strains, locus YOR106W, strain vam3, stronger effect = lower value 1.01 | S. cerevisiae deletion strains, locus YOR136W, strain idh2, stronger effect = lower value 0.983 | S. cerevisiae deletion strains, locus YOR144C, strain elg1, stronger effect = lower value 0.996 | S. cerevisiae deletion strains, locus YOR184W, strain ser1, stronger effect = lower value 0.98 | S. cerevisiae deletion strains, locus YOR231W, strain MKK1, stronger effect = lower value 0.99 | S. cerevisiae deletion strains, locus YOR265W, strain rbl2, stronger effect = lower value 0.99 | S. cerevisiae deletion strains, locus YOR270C, strain vph1, stronger effect = lower value 1.05 | S. cerevisiae deletion strains, locus YOR290C, strain snf2, stronger effect = lower value 0.956 | S. cerevisiae deletion strains, locus YOR316C, strain cot1, stronger effect = lower value 0.995 | S. cerevisiae deletion strains, locus YPL051W, strain arl3, stronger effect = lower value 0.999 | S. cerevisiae deletion strains, locus YPL055C, strain LGE1, stronger effect = lower value 0.989 and 1 | S. cerevisiae deletion strains, locus YPL078C, strain atp4, stronger effect = lower value 1.01 | S. cerevisiae deletion strains, locus YPL106C, strain sse1, stronger effect = lower value 0.944 | S. cerevisiae deletion strains, locus YPL240C, strain hsp82, stronger effect = lower value 0.994 | S. cerevisiae deletion strains, locus YPL241C, strain CIN2, stronger effect = lower value 0.984 and 1 | S. cerevisiae deletion strains, locus YPL256C, strain CLN2, stronger effect = lower value 0.984 | S. cerevisiae deletion strains, locus YPR119W, strain clb2, stronger effect = lower value 0.987 | S. cerevisiae deletion strains, locus YPR141C, strain kar3, stronger effect = lower value 0.982 | S. cerevisiae deletion strains, locus YPR163C, strain tif3, stronger effect = lower value 0.981 | S. cerevisiae deletion strains, locus YPR167C, strain met16, stronger effect = lower value 0.993 | S. cerevisiae deletion strains, strain wtn01, stronger effect = lower value 1.01 | S. cerevisiae strains, strain wild type, stronger effect = lower value 0.988
